For 10 compounds, growth results are on record in PubChem BioAssay (NCI).

Structures are written as SMILES. Values joined by “and” are separate entries in the source; they are usually repeats but may differ in a detail not shown here. Equal values may be shown once. About 83,000 compounds went through this panel and 20% of them were active in at least one assay; those are over-represented in the sample as a whole.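 How to read the values: 0–100, growth inhibition (40 = 60% inhibited); 0, no net growth; -100 to 0, cell death (-40 = 40% of starting cells died; -100 = all dead).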 Active and inactive are the calls of the source. Rule for the calls: active = growth percent below 10; inactive = the rest.

Some test systems named below: T-47D breast; BT-549 breast; MDA-MB-435 melanoma; SW-620 colon; MCF7 breast; HCC-2998 colon; KM12 colon.
Common to all, as to assay: NCI-60 one-dose screen, 48 h (100 = growth as untreated, 0 = no growth, -100 = all killed)
The test system of the next experiment is HCT-116 colon. Conditions: 10 µM unless noted.

As for `Cc1[nH]c(-c2nc3ccccc3[nH]2)c(C)c1C(=O)NC(C)C1CCCCC1` (stereo not given), the growth in the experiment with T-47D breast (10 µM) is 89% (inactive); in the experiment on T-47D breast (100 µM), -58.1% (active); in the experiment on BT-549 breast (10 µM), 95.5% (inactive); in the experiment with BT-549 breast (100 µM), -81.6% (active); with MDA-MB-435 melanoma (10 µM) it was 37.5% (inactive); in the experiment on MDA-MB-435 melanoma (100 µM), -94.8% (active). Also, the growth in the experiment on SW-620 colon (10 µM) is 92.9% (inactive); in the experiment on SW-620 colon (100 µM) it was -68.8% (active); in the experiment on MCF7 breast (10 µM) it was 71.1% (inactive); in the experiment with MCF7 breast (100 µM), -73.7% (active); in the experiment on HCC-2998 colon (10 µM) it was 97.9% (inactive); in the experiment on HCC-2998 colon (100 µM) it was -82.6% (active). Further, the growth in the experiment with KM12 colon (10 µM) is 84.4% (inactive); in the experiment on KM12 colon (100 µM), -91.8% (active).
Turning to `Clc1ccc(SSc2ccc(Cl)cc2)cc1`, the growth with T-47D breast (10 µM unless noted) is 96.2% (inactive) and 103% (inactive); with BT-549 breast (10 µM unless noted), 89% (inactive) and 9.06% (active); in the experiment on MDA-MB-435 melanoma (10 µM unless noted) it was 94% (inactive) and 100% (inactive); with SW-620 colon (10 µM unless noted), 97.3% (inactive) and 88.8% (inactive); in the experiment on MCF7 breast (10 µM unless noted), 102% (inactive) and 75.1% (inactive); in the experiment with HCT-116 colon it was 95.9% (inactive) and 71% (inactive). The growth in the experiment on HCC-2998 colon (10 µM unless noted) is 96.8% (inactive) and 98% (inactive); in the experiment with KM12 colon (10 µM unless noted) it was 107% (inactive).
As for `Cc1ccc(-c2noc(CC(=O)c3ccc([N+](=O)[O-])cc3)n2)cc1`, the growth in the experiment with T-47D breast (10 µM unless noted) is 87.8% (inactive); in the experiment with BT-549 breast (10 µM unless noted) it was 103% (inactive); in the experiment with MDA-MB-435 melanoma (10 µM unless noted), 98.1% (inactive); in the experiment on SW-620 colon (10 µM unless noted), 102% (inactive); in the experiment on MCF7 breast (10 µM unless noted) it was 98.2% (inactive); with HCT-116 colon, 98.7% (inactive). In addition, the growth in the experiment on HCC-2998 colon (10 µM unless noted) is 103% (inactive); in the experiment with KM12 colon (10 µM unless noted) it was 98% (inactive).
As to `Nc1cc(-c2cccc(OC(F)(F)F)c2)nc2ccc(N3CCCC3)cc12`, the growth with T-47D breast (10 µM unless noted) is 99.2% (inactive) and 100% (inactive) and 87.9% (inactive); in the experiment with BT-549 breast (10 µM unless noted) it was 16.2% (inactive) and 26.9% (inactive) and 3.22% (active); with MDA-MB-435 melanoma (10 µM unless noted), -9.34% (active) and -21.4% (active) and -35.8% (active); in the experiment on SW-620 colon (10 µM unless noted) it was 26.8% (inactive) and 32% (inactive) and 21.7% (inactive); in the experiment on MCF7 breast (10 µM unless noted) it was 15.4% (inactive) and 14.9% (inactive) and 15.8% (inactive); with HCT-116 colon, 2.86% (active) and 5.92% (active) and 2.47% (active). Besides, the growth in the experiment on HCC-2998 colon (10 µM unless noted) was -31.7% (active) and 2.5% (active) and -33.8% (active); with KM12 colon (10 µM unless noted), 10.1% (inactive) and 14.3% (inactive) and 3.24% (active).
Take `O=C(O)c1sccc1O`: the growth with T-47D breast (10 µM) is 53.9% (inactive); in the experiment on T-47D breast (100 µM) it was 18.2% (inactive); with BT-549 breast (10 µM), 69.5% (inactive); with BT-549 breast (100 µM) it was 11.6% (inactive); in the experiment with MDA-MB-435 melanoma (10 µM), 77.8% (inactive); in the experiment on MDA-MB-435 melanoma (100 µM) it was 0.533% (active). The growth in the experiment on MCF7 breast (10 µM unless noted) is 15.4% [100 µM] (inactive); with HCT-116 colon, 15.5% [100 µM] (inactive); in the experiment on HCC-2998 colon (10 µM), 109% (inactive); in the experiment on HCC-2998 colon (100 µM) it was 38.5% (inactive); with KM12 colon (10 µM), 78.3% (inactive); in the experiment on KM12 colon (100 µM), 2.5% (active).
As for `COc1cc(Nc2nc3ccccc3nc2NS(=O)(=O)c2ccc(NC(=O)c3ccc(C)c(OC)c3)cc2)cc(OC)c1`, the growth in the experiment with T-47D breast (10 µM unless noted) is 35.9% (inactive) and -31.1% (active); in the experiment with BT-549 breast (10 µM unless noted), 39.6% (inactive) and -6.94% (active); in the experiment on MDA-MB-435 melanoma (10 µM unless noted), 68.3% (inactive) and 3.11% (active); in the experiment on SW-620 colon (10 µM unless noted) it was 52% (inactive) and 28.1% (inactive); in the experiment on MCF7 breast (10 µM unless noted) it was 36.6% (inactive) and 5.28% (active); with HCT-116 colon, 69.9% (inactive) and 18.2% (inactive). The growth in the experiment on HCC-2998 colon (10 µM unless noted) was 68.5% (inactive); in the experiment on KM12 colon (10 µM unless noted), 54% (inactive) and 13.9% (inactive).
Consider `CCCCOc1cc(C(=O)NCCN(CC)CC)c2ccccc2n1`, for which the growth is 82.9% (inactive) and 92.4% (inactive) in the experiment on T-47D breast (10 µM unless noted); 93.4% (inactive) and 98.5% (inactive) in the experiment on BT-549 breast (10 µM unless noted); 88.9% (inactive) and 98.1% (inactive) in the experiment with MDA-MB-435 melanoma (10 µM unless noted); 105% (inactive) and 97.7% (inactive) with SW-620 colon (10 µM unless noted); 93.3% (inactive) and 95% (inactive) in the experiment with MCF7 breast (10 µM unless noted); 91% (inactive) and 105% (inactive) with HCT-116 colon. Further, the growth was 96% (inactive) and 92.2% (inactive) in the experiment on HCC-2998 colon (10 µM unless noted); 101% (inactive) and 110% (inactive) with KM12 colon (10 µM unless noted).
`COc1cc(/C=N/Nc2nc3c([nH]2)c(=O)n(C)c(=O)n3C)ccc1O`: the growth is 93% (inactive) and 102% (inactive) with T-47D breast (10 µM unless noted); 103% (inactive) and 112% (inactive) with BT-549 breast (10 µM unless noted); 104% (inactive) and 116% (inactive) in the experiment on MDA-MB-435 melanoma (10 µM unless noted); 105% (inactive) and 110% (inactive) in the experiment with SW-620 colon (10 µM unless noted); 97% (inactive) and 95.2% (inactive) with MCF7 breast (10 µM unless noted); 100% (inactive) and 108% (inactive) in the experiment on HCT-116 colon. The growth in the experiment on HCC-2998 colon (10 µM unless noted) is 102% (inactive) and 124% (inactive); with KM12 colon (10 µM unless noted), 67.6% (inactive) and 79.4% (inactive).
With `CN1CCN(c2ccc3nc(-c4c(N)c5c(F)cccc5[nH]c4=O)[nH]c3c2)CC1`, the growth with T-47D breast (10 µM unless noted) was 71.6% (inactive) and 64.4% (inactive); in the experiment on BT-549 breast (10 µM unless noted) it was -66% (active) and 49.3% (inactive); in the experiment on MDA-MB-435 melanoma (10 µM unless noted) it was 26.6% (inactive) and 16.1% (inactive); in the experiment with SW-620 colon (10 µM unless noted) it was 14.3% (inactive) and 15.8% (inactive); in the experiment with MCF7 breast (10 µM unless noted), 14.8% (inactive) and 14.7% (inactive); in the experiment with HCT-116 colon, 19.1% (inactive) and 3.86% (active). The growth in the experiment with HCC-2998 colon (10 µM unless noted) was 38.2% (inactive) and 44.8% (inactive); in the experiment with KM12 colon (10 µM unless noted), 12.8% (inactive) and 13.7% (inactive).
Turning to `Oc1nc(NCCc2ccccc2)sc1/C=C1\C=Nc2ncccc21`, the growth with T-47D breast (10 µM unless noted) is -1.34% (active) and 2.6% (active); with BT-549 breast (10 µM unless noted), 5.29% (active) and -7.9% (active); in the experiment on MDA-MB-435 melanoma (10 µM unless noted) it was 18.5% (inactive) and 21% (inactive); in the experiment on SW-620 colon (10 µM unless noted), 7.8% (active) and 9.88% (active); in the experiment with MCF7 breast (10 µM unless noted) it was 2% (active) and 4% (active); in the experiment on HCT-116 colon it was 5.84% (active) and 9.69% (active). The growth was 66.2% (inactive) and 53.9% (inactive) in the experiment with HCC-2998 colon (10 µM unless noted); 9.25% (active) and 13.1% (inactive) in the experiment with KM12 colon (10 µM unless noted).
